Measurements taken from PubChem BioAssay AID1159580 (chemical genetic matrix, 2015).
Out of some 5,500 compounds screened, about 2,000 (36%) were called active. Inconclusive results (about 18%) are left out. No stated cut-off is given here; in the data, active means normalized growth mostly below about 0.91 (no sharp cut-off); inconclusive means no clear call, values can overlap the other calls; inactive means mostly above about 0.92. The list shows a part of the results.

Assay: chemical genetic growth profiling, strain panel (AID 1159580);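 further: tested at 20 µM; growth read once vehicle control cultures reached saturation at 30 °C; 1 = growth at the plate median or of vehicle wells; lower values mean less growth of the strain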
Conditions: growth OD
[1] = S. cerevisiae deletion strains, locus YAL013W, strain DEP1, hits give low values
[2] = S. cerevisiae deletion strains, locus YBR229C, strain ROT2, hits give low values
[3] = S. cerevisiae deletion strains, locus YDL101C, strain DUN1, hits give low values
[4] = S. cerevisiae deletion strains, locus YDR150W, strain NUM1, hits give low values
[5] = S. cerevisiae deletion strains, locus YEL061C, strain CIN8, hits give low values
[6] = S. cerevisiae deletion strains, locus YGR078C, strain PAC10, hits give low values
[7] = S. cerevisiae deletion strains, locus YHR030C, strain SLT2, hits give low values
[8] = S. cerevisiae deletion strains, locus YHR087W, strain rtc3, hits give low values
[9] = S. cerevisiae deletion strains, locus YJR043C, strain POL32, hits give low values
[10] = S. cerevisiae deletion strains, locus YJR075W, strain HOC1, hits give low values
[11] = S. cerevisiae deletion strains, locus YLR039C, strain RIC1, hits give low values
[12] = S. cerevisiae deletion strains, locus YLR058C, strain SHM2 (second series), hits give low values
[13] = S. cerevisiae deletion strains, locus YLR085C, strain ARP6, hits give low values
[14] = S. cerevisiae deletion strains, locus YLR262C, strain YPT6, hits give low values
[15] = S. cerevisiae deletion strains, locus YML094W, strain GIM5, hits give low values
[16] = S. cerevisiae deletion strains, locus YMR219W, strain ESC1, hits give low values
[17] = S. cerevisiae deletion strains, locus YMR263W, strain SAP30, hits give low values
[18] = S. cerevisiae deletion strains, locus YMR307W, strain GAS1, hits give low values
[19] = S. cerevisiae deletion strains, locus YNL128W, strain TEP1, hits give low values
[20] = S. cerevisiae deletion strains, locus YNL153C, strain GIM3, hits give low values
[21] = S. cerevisiae deletion strains, locus YNL298W, strain CLA4 (second series), hits give low values
[22] = S. cerevisiae deletion strains, locus YNL322C, strain KRE1, hits give low values
[23] = S. cerevisiae deletion strains, locus YNR030W, strain Alg12, hits give low values
[24] = S. cerevisiae deletion strains, locus YPL055C, strain LGE1, hits give low values
[25] = S. cerevisiae deletion strains, locus YPL241C, strain CIN2, hits give low values
[26] = S. cerevisiae deletion strains, locus YPR135W, strain CTF4, hits give low values
[27] = S. cerevisiae strains, strain wild type, hits give low values

Measured: normalized growth

COc1ccc(-n2c(-c3ccc(C)cc3)csc2=N)cc1
inactive: [1] 0.996 | [2] 1 | [3] 1 | [4] 1.02 | [5] 0.97 | [6] 1 | [7] 1.05 | [8] 0.995 | S. cerevisiae deletion strains, locus YJL187C, strain SWE1, hits give low values 0.985 | [9] 1.01 | [10] 1.01 | [11] 1.01 | [12] 1 | [13] 0.918 | [14] 1 | [15] 0.996 | [16] 1.01 | [17] 1.03 | [18] 1.03 | [19] 0.992 | [20] 1.03 | [21] 0.983 | [22] 1 | [23] 0.988 | [24] 1.03 | [25] 1.01 | [26] 1.24 | [27] 0.994

COc1ccc(-c2ccc(C=C(C#N)C#N)s2)cc1
active: [2] 0.918 | [6] 0.925 | [11] 0.757
inactive: [1] 0.946 | S. cerevisiae deletion strains, locus YCL061C, strain MRC1, hits give low values 0.95 | [3] 0.95 | [4] 0.967 | [5] 0.922 | [7] 0.943 | [8] 0.939 | [9] 0.958 | [10] 1.01 | [12] 0.971 | [13] 0.912 | [14] 0.832 | [15] 0.899 | [16] 0.969 | [17] 0.974 | [19] 0.977 | [20] 0.938 | [21] 0.895 | [22] 0.964 | [23] 0.903 | [24] 0.932 | [25] 1.07 | [26] 0.948

C[C@H](N)[C@H](O)c1ccccc1
inactive: S. cerevisiae deletion strains, locus YBR021W, strain FUR4, hits give low values 0.997 | [2] 1 | S. cerevisiae deletion strains, locus YCL029C, strain bik1, hits give low values 1 | S. cerevisiae deletion strains, locus YDL035C, strain GPR1, hits give low values 1.01 | S. cerevisiae deletion strains, locus YDL074C, strain BRE1, hits give low values 1.01 | [3] 0.949 | S. cerevisiae deletion strains, locus YDL134C, strain PPH21, hits give low values 1 | S. cerevisiae deletion strains, locus YDL185W, strain tfp1, hits give low values 0.991 | S. cerevisiae deletion strains, locus YDL192W, strain arf1, hits give low values 1 | S. cerevisiae deletion strains, locus YDR101C, strain arx1, hits give low values 1 | [4] 1.01 | S. cerevisiae deletion strains, locus YDR162C, strain NBP2, hits give low values 1.01 | S. cerevisiae deletion strains, locus YDR318W, strain mcm21, hits give low values 0.993 | S. cerevisiae deletion strains, locus YDR388W, hits give low values 0.993 | S. cerevisiae deletion strains, locus YDR502C, strain sam2, hits give low values 0.994 | [5] 1 | S. cerevisiae deletion strains, locus YER110C, hits give low values 0.997 | S. cerevisiae deletion strains, locus YER155C, strain BEM2, hits give low values 0.998 | S. cerevisiae deletion strains, locus YER167W, strain BCK2, hits give low values 1 | S. cerevisiae deletion strains, locus YGL078C, strain dbp3, hits give low values 0.996 | S. cerevisiae deletion strains, locus YGL086W, strain mad1, hits give low values 0.991 | S. cerevisiae deletion strains, locus YGL248W, strain PDE1, hits give low values 1 | [6] 1.01 | S. cerevisiae deletion strains, locus YGR135W, strain pre9, hits give low values 0.998 | S. cerevisiae deletion strains, locus YGR229C, strain SMI1, hits give low values 1 | S. cerevisiae deletion strains, locus YGR252W, strain gcn5, hits give low values 1.01 | [7] 1 | S. cerevisiae deletion strains, locus YHR079C, strain IRE1 (second series), hits give low values 0.997 | S. cerevisiae deletion strains, locus YHR094C, strain hxt1, hits give low values 0.996 | S. cerevisiae deletion strains, locus YHR129C, strain ARP1, hits give low values 1.01 | S. cerevisiae deletion strains, locus YHR200W, strain rpn10, hits give low values 0.995 | S. cerevisiae deletion strains, locus YIL066C, strain RNR3, hits give low values 1 | S. cerevisiae deletion strains, locus YIL073C, strain SPO22, hits give low values 1.03 | S. cerevisiae deletion strains, locus YIL125W, strain kgd1, hits give low values 0.994 | S. cerevisiae deletion strains, locus YIR030C, strain dcg1, hits give low values 0.996 | S. cerevisiae deletion strains, locus YJL095W, strain BCK1, hits give low values 1.02 | S. cerevisiae deletion strains, locus YJL134W, strain LCB3, hits give low values 1 | S. cerevisiae deletion strains, locus YJL168C, strain set2, hits give low values 0.995 | S. cerevisiae deletion strains, locus YJL187C, strain SWE1 (second series), hits give low values 1.01 | [9] 0.982 | S. cerevisiae deletion strains, locus YKL009W, strain mrt4, hits give low values 0.989 | S. cerevisiae deletion strains, locus YKL068W, hits give low values 0.999 | S. cerevisiae deletion strains, locus YKL085W, strain MDH1 (second series), hits give low values 0.989 | S. cerevisiae deletion strains, locus YKL085W, strain MDH1, hits give low values 0.989 | S. cerevisiae deletion strains, locus YKL190W, strain CNB1, hits give low values 1 | S. cerevisiae deletion strains, locus YKR001C, strain vps1, hits give low values 0.99 | [11] 0.993 | S. cerevisiae deletion strains, locus YLR058C, strain SHM2, hits give low values 1 | S. cerevisiae deletion strains, locus YLR102C, strain apc9, hits give low values 1 | [14] 1.01 | S. cerevisiae deletion strains, locus YLR268W, strain sec22, hits give low values 0.99 | S. cerevisiae deletion strains, locus YLR330W, strain CHS5, hits give low values 0.999 | S. cerevisiae deletion strains, locus YLR342W, strain FKS1 (second series), hits give low values 1.01 | S. cerevisiae deletion strains, locus YLR371W, strain rom2, hits give low values 1 | S. cerevisiae deletion strains, locus YLR418C, strain cdc73, hits give low values 0.978 | S. cerevisiae deletion strains, locus YML016C, strain PPZ1, hits give low values 1 | S. cerevisiae deletion strains, locus YML032C, strain rad52, hits give low values 0.984 | S. cerevisiae deletion strains, locus YML124C, strain tub3, hits give low values 0.998 | S. cerevisiae deletion strains, locus YMR078C, strain ctf18, hits give low values 0.993 | S. cerevisiae deletion strains, locus YMR223W, strain ubp8, hits give low values 1 | [17] 1 | [18] 0.983 | S. cerevisiae deletion strains, locus YNL067W, strain RPL9B, hits give low values 1 | [19] 1.01 | [20] 1 | S. cerevisiae deletion strains, locus YNL233W, strain BNI4, hits give low values 0.996 | S. cerevisiae deletion strains, locus YNL250W, strain rad50, hits give low values 0.984 | S. cerevisiae deletion strains, locus YNL271C, strain bni1, hits give low values 0.998 | S. cerevisiae deletion strains, locus YNL298W, strain CLA4, hits give low values 1 | S. cerevisiae deletion strains, locus YNL307C, strain MCK1, hits give low values 0.999 | [22] 1 | S. cerevisiae deletion strains, locus YNR052C, strain pop2, hits give low values 1 | S. cerevisiae deletion strains, locus YOL006C, strain TOP1, hits give low values 1.02 | S. cerevisiae deletion strains, locus YOL012C, strain htz1 1.73 | S. cerevisiae deletion strains, locus YOL147C, strain pex11, hits give low values 0.996 | S. cerevisiae deletion strains, locus YOR061W, strain CKA2, hits give low values 0.998 | S. cerevisiae deletion strains, locus YOR069W, strain VPS5, hits give low values 1 | S. cerevisiae deletion strains, locus YOR136W, strain idh2, hits give low values 0.996 | S. cerevisiae deletion strains, locus YOR144C, strain elg1, hits give low values 0.995 | S. cerevisiae deletion strains, locus YOR184W, strain ser1, hits give low values 0.985 | S. cerevisiae deletion strains, locus YOR316C, strain cot1, hits give low values 0.999 | [24] 1.01 | S. cerevisiae deletion strains, locus YPR119W, strain clb2, hits give low values 0.999 | S. cerevisiae deletion strains, locus YPR141C, strain kar3, hits give low values 0.996 | S. cerevisiae deletion strains, locus YPR163C, strain tif3, hits give low values 0.994 | S. cerevisiae deletion strains, locus YPR167C, strain met16, hits give low values 1 | S. cerevisiae deletion strains, strain wtn01, hits give low values 0.983 | [27] 1
